Measured values published in PubChem BioAssay (NCI).
Several values for one entry are separate records, joined by “and”; a condition that tells them apart may be missing. Equal entries are not always repeated. The panel holds about 83,000 compounds, 20% with a hit somewhere; the sample as a whole holds those more often.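 A percent growth of 40 corresponds to 60% growth inhibition; 0 means no net growth; -100 means all cells died. Active threshold: below 10.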 A number with no mark means an inactive call. Activity calls are given as the source filed them.

tested on: MDA-MB-468 breast; test: NCI-60 one-dose screen, 48 h (100 = growth as untreated, 0 = no growth, -100 = all killed); conditions: 10 µM unless noted

Row | Compound | growth
1 | COc1ccc(C(=O)/C=C/c2sc(Cl)nc2Cl)cc1 | -13.8% (active)
2 | NC(=O)c1c(OCc2c(F)cc(Br)cc2F)nsc1NC(=O)NCCCCN1CCCC1 | -57.8% (active)
3 | COc1ccc(Cn2c(NCCN=C(N)N)nc(=O)n(Cc3ccc(F)cc3)c2=O)cc1 | 56.7% and 33.4%
4 | CCC(/C=C\C(C)=O)CC | 102%
5 | COc1ccc(C(OCC2OC(n3ccc(NC(=O)c4ccccc4)nc3=O)C(O)C2O)(c2ccccc2)c2ccccc2)cc1 (stereo not given) | 45.9%
6 | COc1cc2c(c(OC)c1OC)-c1ccc(N=NC(N)=S)c(=O)cc1[C@@H](NC(C)=O)CC2 | -40.8% (active)
7 | CCCOC(=O)c1ccc2c(c1)[N+](=O)C(C(=O)c1ccccc1)=C(C(F)(F)F)[N+]2=O | -81.4% (active)
8 | CNCCCn1c2c(c3ccc(Cl)cc3c1=O)C(=O)c1cc(OC)cnc1-2 | 67.2%
9 | C=C1CC[C@@H]2C(C)(C)[C@H](O)CC[C@@]2(C)[C@@H]1COc1ccc2ccc(=O)oc2c1 | 44.1%
10 | C=C1C(=O)O[C@@H]2C[C@@H](C)/C=C\C(=O)[C@](C)(OC(C)=O)C[C@H](OC(=O)/C(C)=C\C)[C@@H]12 | -59.1% (active)
11 | NC1=NC(c2ccccc2)C2=C(N1)/C(=C/c1ccccc1)CCC2 (stereo not given) | 89.6%
12 | O=C(O)c1ccc([N+](=O)[O-])cc1S(=O)(=O)O | 98.6%
13 | Cc1ccccc1-n1nnc(C(=O)Nc2ccc(-c3ccccc3)cn2)c1C | 4.89% [50 µM] (active)
14 | C/C(=C(/c1ccc(Cl)cc1)c1ccc(OCCN2CCCC2)cc1)c1ccc(Cl)cc1 | 91.1%
15 | O=[N+]([O-])c1cccc(-c2nc3sccn3c2-c2ccnc(NCCCNS(=O)(=O)c3ccc(Br)cc3)n2)c1 | 29.2%
16 | CC1(O)CCCCCC1 | 100%
17 | COc1cc(NC(=O)NCc2ccco2)ccc1-c1ccc(NC(=O)NCc2ccco2)cc1OC | 16.8%
18 | COC(=O)[C@]1(C)CC[C@]2(C)CC[C@]3(C)C(=CC(=O)[C@@H]4[C@@]5(C)CCC(=O)NC(C)(C)[C@@H]5CC[C@]43C)[C@@H]2C1 | -49.5% [100 µM] (active)
19 | O=C(/C=C/c1ccc(Cl)nc1)c1ccc(Cl)cc1Cl | 91.5%
20 | CCCCN(CCCC)C(=O)CC | 113%

Row | Compound | growth
21 | COc1ccc2c(CCC(c3ccccc3)c3ccccc3)c3[n+](cc2c1OC)CCc1cc2c(cc1-3)OCO2 | -29.9% (active)
22 | CC(=O)c1c(C)nc2ccccc2c1/C=C/c1cccc(C)c1 | 28.5%
23 | O=C(NCCCN1CCN(CCCNC(=O)C2CCCCC2)CC1)C1CCCCC1 | 110%
24 | CC(=O)Nc1ccc(S(=O)(=O)N/N=C(\C)c2ccc(C)cc2C)cc1 | 112%
25 | Cc1ccc([C@@H]2C[C@H](O)Cc3ccccc3N2)s1 | 124%
26 | Cc1ccc(S(=O)(=O)N(CCc2ccc(Cl)cc2)S(=O)(=O)c2ccc(C)cc2)cc1 | 73.8%
27 | O=c1c2cc(Br)cc(Br)c2nc(-c2ccc(Cl)cc2)n1/N=C\c1ccccc1F | 79.1%
28 | COc1ccc2nc(-c3ccc(Cl)cc3)cc(-c3nnc(SC/C(=N\O)c4ccccc4)n3-c3ccccc3)c2c1 | 60.4%
29 | COc1ccc(/C=C/C(=O)c2ccc(NC(=O)CSc3nnc(-c4ccc(Cl)cc4)n3-c3ccccc3)cc2)cc1 | 94.8%
30 | CC(C)(C)c1ccc(C(=O)N/N=C/c2ccc(O)cc2O)cc1 | -32.5% (active)
31 | C=C1C(=O)O[C@H]2[C@H]1CC/C(COC(=O)NCc1ccc(Cn3c(=O)sn(-c4ccc(I)cc4)c3=O)cc1)=C\CC[C@@]1(C)O[C@@H]21 | 29.6%
32 | CC/C=C\C/C=C\C[C@H](O)C/C=C1/C(=O)C=C[C@H]1C/C=C\CCC(=O)OC | 28.3% [8.25 µM]
33 | Cc1ccc2c(c1)O/C(=C\c1ccc([N+](=O)[O-])o1)C2=O | 23.3%
34 | CNc1cc(-c2cccc(OC(F)(F)F)c2)nc2ccc(N3CCCC3)cc12 | -69.7% (active) and -68% (active) and -66.2% (active)
35 | COc1ccc(-c2nn(-c3ccccc3)cc2/C=C/C(=O)c2ccc(NC(=O)CCCCCCC(=O)NO)cc2)cc1 | 92.8%
36 | CC(=O)C1CCC2C3CC(F)C4=CC(=O)CCC4(C)C3C(O)CC12C (stereo not given) | 104%
37 | NC(=O)C12C(=O)NC(=O)C1(C(=O)O)C21CCCC1 (stereo not given) | 112%
38 | COCCn1cc(-c2nc(-c3cc4cccnc4n3CCOC)cs2)c2cc(OC)ccc21 | -18.4% (active)
39 | CCCCCCCCCCN1CC2CCCCC2C1 (stereo not given) | 54.7%
40 | CCn1cc(C(=O)O)c(=O)c2cc(F)c(N3CCN(CC(=O)Nc4ccc(S(=O)(=O)Nc5nccc(C)n5)cc4)C(C)C3)c(F)c21 (stereo not given) | 96.4%
